The full list was thinned out, with hits kept by preference.
ROC1-CUL1 inh: inhibitors of human ROC1-CUL1 ubiquitin ligase activity | P62877+Q13616 | in vitro K48 di-Ub FRET, acceptor:donor ratio, 45 min | inhibition, % at 10 µM | 140,000 tested, 0.6% active | AID 1347404; in the data active = inhibition above about 25%
Numbers stand for hits; i = inactive.

SMILES	ROC1-CUL1 inh
O=C(O)c1ccc(-c2ccc(/C=c3/sc4n(c3=O)C(c3ccc(F)cc3)C3=C(N=4)c4ccccc4CC3)o2)cc1Cl (stereo not given)	57.9
N#Cc1cccc(NC(=O)CCC(=O)Nc2cccc(C#N)c2)c1	i
CCOc1c(I)cc(I)cc1/C=C1/C(=O)N(c2ccc(Cl)c(Cl)c2)N=C1C	i
O=c1c(Cl)cc(Cl)nn1-c1ccccc1	i
C#CCOc1ccc(/C=C2/C(=O)N(c3ccc(C)cc3)N=C2C)cc1OCC	i
COc1ccc(-c2csc(NC(=O)C34CC5CC(CC(C5)C3)C4)n2)cc1C	i
Cn1nccc1C(=O)NC(C)(C)CC(C)(C)C	i
Cc1cc(/C=c2/sc3n(c2=O)C(c2ccc(F)cc2)C2=C(N=3)c3ccccc3CC2)c(C)n1-c1ccc(C(=O)O)cc1 (stereo not given)	i
CCCCC1C(=O)N=C2CC(c3ccccc3)CC(=O)C2C1=O (stereo not given)	28
COc1cccc(/C=C/C(=O)C2C=C(Br)C=C(Br)C(=O)C2=O)c1 (stereo not given)	i
O=C(CN1C(=O)S/C(=C/c2ccc(O)c(Br)c2)C1=O)Nc1cccc2ccccc12	i
CC(C)(C)c1ccc(-c2n[nH]c(=S)n2-c2ccccc2)cc1	i
COc1ccc(C(=O)/C=C/c2ccc(C(C)(C)C)cc2)cc1	i
Fc1ccc(-c2n[nH]c(=S)n2-c2ccccc2)cc1	36
CC(=O)N(c1ccc2oc3c(c2c1)CCCC3)S(=O)(=O)c1ccc(C)cc1	i
CCN1CCN(C2(C(=O)NC(C)Cc3cccnc3)Cc3ccccc3C2)CC1 (stereo not given)	i
COc1ccc(C2C3=C(N=c4s/c(=C/c5ccc(OCc6cccc(C(=O)O)c6)c(OC)c5)c(=O)n42)c2ccccc2CC3)cc1 (stereo not given)	43
COc1cc(C2NC(=O)N=C(C)C2C(=O)OCC(F)(F)F)ccc1O (stereo not given)	i
CCOC(=O)C1=C(c2ccccc2)N=c2s/c(=C/c3ccccc3O)c(=O)n2C1c1ccc2c(c1)OCO2 (stereo not given)	i
COc1ccccc1CNC(=O)Nc1cccc(Cl)c1	i
COc1cc(CNC(C)(C)C)ccc1OCC(O)CN1CCCC1 (stereo not given)	99
CCN(CC)c1ccc(/C=C2\SC(=S)N(N)C2=O)cc1	55
Cc1ccc(N2NC(=O)/C(=C/c3ccccc3OCc3ccccc3)C2=O)cc1Cl	i
Cc1ccc(NC(=O)c2ccccc2Cl)cc1F	i
C=CCN1C(=O)S/C(=C\c2ccc(-c3ccc(Br)cc3)o2)C1=O	i
SMILES	ROC1-CUL1 inh
O=C1NN(c2cccc(Cl)c2)C(=O)/C1=C\c1ccc(-c2ccc(C(=O)O)c(Cl)c2)o1	44.1
Cn1cc(CCC(=O)N2CCCC(CCc3ccc(F)c(F)c3)C2)cn1 (stereo not given)	i
CCC1CC=C2C(C#N)C(=N)C(C#N)(C#N)[C@H](c3cc(OC)ccc3OC)[C@H]2C1 (stereo not given in full)	i
Cc1ccc(-c2[nH]nc3c2C(c2ccc4c(c2)OCO4)C(C#N)C(=N)O3)cc1 (stereo not given)	i
CCOc1ccccc1N(CC(=O)NCCc1ccc(OC)cc1)S(C)(=O)=O	i
CCOc1cc(/C=C2\SC(=Nc3cccc(C(=O)O)c3)NC2=O)c(Br)cc1OCC(=O)Nc1ccc(C)cc1	97
O=C1NN(c2ccccc2)C(=O)/C1=C/c1cc(Br)ccc1OCCCOc1ccc(Cl)cc1	i
O=C(C1CCC(=O)N(C2CCCC2)C1)N1CCCC1 (stereo not given)	i
COC(=O)CN1C(=O)S/C(=C/c2ccc(-c3cccc(C(=O)O)c3C)o2)C1=O	i
O=C1N=C(N2CCN(c3ccccc3)CC2)S/C1=C\c1ccc(-c2ccccc2)o1	i
Cc1ccccc1NC(=O)CN1C(=O)S/C(=C\c2ccc(-c3cc(C(=O)O)ccc3Cl)o2)C1=O	28
C[C@H](CCC(=O)O)[C@H]1CCC2C3CC[C@@H]4C[C@H](OC=O)CC[C@]4(C)C3CC[C@@]21C (stereo not given in full)	i
O=C1NC(C(F)(F)F)(C(F)(F)F)N=C2SCCN12	i
Cc1ccc(/C=C2/C(=N)N3N=C(c4ccc(C)cc4)SC3=NC2=O)cc1	i
O=C1NN(c2ccc(F)c(Cl)c2)C(=O)/C1=C/c1ccc(-c2cccc(Cl)c2)o1	i
CC1=CC(=NS(=O)(=O)c2ccccc2)C(C(C)C)=C(Br)C1=O	i
CN1C(=O)C(Cc2ccc(Br)s2)=NC1=S	i
Cc1nc(SCC(=O)Nc2ccc3ccccc3c2)c2c3c(sc2n1)CCCC3	i
CCc1cccc(C)c1-n1c(C)cc(/C=C2\C(=O)NC(=S)N(c3ccccc3F)C2=O)c1C	i
O=C(O)c1ccc(-c2ccc(/C=C3\SC(=O)N(Cc4ccc(F)cc4)C3=O)o2)cc1Cl	92
CCCCOc1ccc(C(=O)C2C(=O)C(=O)N(CCCOC)C2c2ccc(O)c(OC)c2)cc1C (stereo not given)	i
CC(=O)Nc1ccc(C(=O)CSc2nccn2C)cc1	i
COc1cc(/C=C2\SC(=Nc3ccccc3Cl)NC2=O)ccc1OCC(=O)O	i
Cn1nccc1C(=O)n1cnc2ccccc21	i
CCOc1ccc(S(=O)(=O)Nc2ccccc2F)cc1	i
CC1(C)CC(=O)C2C(=Nc3ccccc3N(C(=O)C(F)(F)F)C2c2ccccc2Cl)C1 (stereo not given)	i
